Sampled rows, rich in hits. Any-hit rate of the full collection: about 2.4%.
D2 PAM-1: potentiates the human D2 dopamine receptor allosterically | P14416 | DiscoveRx D2 beta-arrestin cells, luminescence, 90 min; 100% = 57 uM dopamine signal | potentiation, % (concentration not given with the values) | 0.23% of 360,000 active | AID 624464; in the data active = potentiation above about 50%
Target sequence (P14416 whole entry, looked up): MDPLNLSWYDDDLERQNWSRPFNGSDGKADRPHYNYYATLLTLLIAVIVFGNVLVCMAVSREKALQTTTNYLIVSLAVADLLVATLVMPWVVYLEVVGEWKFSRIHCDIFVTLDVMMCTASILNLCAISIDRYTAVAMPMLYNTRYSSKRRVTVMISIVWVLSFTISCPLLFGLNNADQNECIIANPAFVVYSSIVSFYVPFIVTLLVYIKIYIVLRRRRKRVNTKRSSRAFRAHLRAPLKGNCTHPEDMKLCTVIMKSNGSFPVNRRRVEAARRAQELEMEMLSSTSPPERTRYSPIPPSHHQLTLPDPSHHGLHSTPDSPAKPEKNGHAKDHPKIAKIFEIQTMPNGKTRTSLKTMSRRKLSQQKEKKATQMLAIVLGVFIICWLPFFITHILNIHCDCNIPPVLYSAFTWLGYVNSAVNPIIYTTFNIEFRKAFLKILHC
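PathHunter beta-arrestin assay in DiscoveRx D2 cells. Compounds were added with an EC20 of dopamine (50 nM final) for 90 min at 37 deg C. Luminescence was read 1 h after detection reagent, with 57 uM dopamine as the EC100 control.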
D2 antagonist: antagonists of human D2 dopamine receptor. P14416. HEK293 TREx D2 cells, calcium flux, dopamine EC80. inhibition, % at 10 µM. 2% of 340,000 active; in the data active = inhibition above about 30%; inactive = below that, where a call was filed; also: 0% is about no effect
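Antagonism is scored as inhibition of an EC80 dopamine-evoked calcium signal in a force-coupled, tetracycline-inducible HEK293 T-REx D2 line, with compound present 180 s before agonist.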
D2 ag-1: activates the human D2 dopamine receptor; HEK293 T-REx D2 cells, calcium flux agonist mode; activation, % at 2 µM; AID 485358; 0.53% of 340,000 active;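 active = activation over 3 SD above normal in the single-dose calcium agonist read, cut at about 30% in these data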; also: 0% is about no effect
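HEK293 Trex D2 cells, tetracycline-induced, o/n 30 C 5% CO2; no-wash Ca dye, RT 30–90 min; 10-cycle baseline, 23 nl cpd added, kinetic Ca read 180 s; agonist hits = positive Ca response.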
D2 ag-2: activates the human D2 dopamine receptor; activation, % (concentration not given with the values); DiscoveRx PathHunter D2 beta-arrestin, luminescence, 90 min; 100% = 57 uM dopamine signal; 0.084% of 360,000 active; in the data active = activation above about 40%
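Agonist mode: compounds alone added to overnight-plated D2 PathHunter cells for 90 min at 37 C, with 57 uM final dopamine (EC100) defining full response. Beta-arrestin recruitment detected by chemiluminescent reagent, read after 1 h at ambient temperature.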
D2 PAM-2: D2 dopamine receptor (human) potentiation. 0.34% of 340,000 active. HEK293 T-REx D2, calcium flux, EC20 dopamine potentiation. AID 485347. potentiation, % at 10 µM;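 active = potentiation over 3 SD above the plate norm, cut at about 30% in these data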; also: 0% is about no effect
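Cells plated with tetracycline inducer and held overnight at 30 C; calcium dye loaded 30–90 min at room temperature; baseline taken, compound added and read 180 s; EC20 dopamine then added and read 180 s.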
The depositor's hits bear a star; ? = inconclusive; · = not tested or not shown; ! = not active in a repeat.

SMILES	D2 PAM-1	D2 antagonist	D2 ag-1	D2 ag-2	D2 PAM-2
CCCCn1c(NCCC)nc2c1c(=O)[nH]c(=O)n2C	2	2	-1	0	40*
Cc1cccc2sc(N(CCN(C)C)C(=O)/C=C/c3cccs3)nc12	-43	32*	0	-4	-19
COc1cccc(OC)c1-c1nn(-c2ncc(C(F)(F)F)cc2Cl)c(=O)o1	-12	38*	3	-6	10
CCOc1ccc(CCNC(=O)CCCc2nnc3n(CCCOC)c(=O)c4sccc4n23)cc1	·	·	0	·	2
COc1cccc(NC(=O)Cn2c(=O)n(Cc3ccc(F)cc3)c(=O)c3sc4ccccc4c32)c1	·	·	0	·	11
CC(C)n1c(SCC(=O)Nc2ccc(F)cc2)nc2c(oc3ccccc32)c1=O	·	·	0	·	1
CCOc1ccc(NC(=O)CN(C)Cc2cc(=O)n3c(-c4ccccc4)csc3n2)cc1OCC	-4	41*	1	-3	4
O=C(CCN1C(=O)c2ccc([N+](=O)[O-])cc2C1=O)Nc1cccc(O)c1	63*	-13	-1	?	5
CC(C)(C)OC(=O)NCCCCCc1nnc(SCc2ccccc2)o1	-11	36*	-1	3	1
O=C(c1ccc2nc[nH]c2c1)N1CCc2ccccc2C1	-8	35*	-1	-3	-3
CC(C)(C)c1ccc(C2=NC(C)(C)N(CC(=O)Nc3ccc(F)c(F)c3)C2=O)cc1	·	·	0	·	6
c1ccc(N2CCN(Cc3nc4ccccc4[nH]3)CC2)nc1	-3	-10	15	5	-21
Cc1c(C(=O)Nc2ccc3c(c2)OCCO3)sc2nc(-c3ccccc3)cn12	-7	73*	-1	3	-4
CCOC(=O)C1CCN(C(=O)COc2ccc(S(=O)(=O)NC(C)C)cc2Cl)CC1	-26	7	0	-1	9
Cc1nn(-c2ccccc2)c(C)c1NC(=O)COC(=O)[C@@H](NC(=O)c1ccccc1)C(C)C	6	36*	-1	-2	-5
Cc1cc(C)cc(N2CC(c3nc(-c4ccccc4C)no3)CC2=O)c1 (stereo not given)	·	·	1	·	-2
O=C(Nc1ccc(Nc2ccccc2)cc1)c1cccc(F)c1	-6	-18	0	-3	32*
CC(=O)NC/C(C)=N\Nc1ccc([N+](=O)[O-])cc1	-1	3	3	-1	1
COc1cc(Cl)cc2c1Sc1ccccc1/C2=C/CCN(C)C	-34	63*	-2	-4	-23
CC(NC(=O)c1ccco1)C(c1cccs1)N1CCN(c2ccccc2F)CC1 (stereo not given)	8	22	-1	-1	38*
CCOC(=O)c1ccc(NC(=O)Nc2ccc3snnc3c2)cc1	·	·	0	·	14
C#CCn1c(COc2ccccc2C)nc2ccccc21	·	·	1	·	-3
c1ccc(CN(CC2=NCCN2)c2ccccc2)cc1	-17	41*!	2	-6	1
CCN1C(=O)/C(=C/C=C2/Sc3ccc4ccccc4c3N2CCO)SC1=S	-4	6	0	-2	-1
COc1ccc(S(=O)(=O)NC2CCCC2)cc1Br	-8	31*	1	-4	8
SMILES	D2 PAM-1	D2 antagonist	D2 ag-1	D2 ag-2	D2 PAM-2
COc1cc(CNCCCN2CCOCC2)cc(Br)c1OCC(=O)N1CCCCC1	-5	32*	0	-3	8
COc1ccccc1NC(=O)CN1CCCN(S(=O)(=O)c2ccc(Br)cc2)CC1	·	·	0	·	-5
Cc1cc(C)cc(NC(=O)C2CC3CCC2C3)c1 (stereo not given)	-2	56*	-2	-2	-16
CCN1CCc2nc(SCC(=O)Nc3ccc(OC)cc3)c(C#N)cc2C1	-20	36*	0	-2	-23
Cc1ccc(/C=[N+](\[O-])c2ccc(N(C)C)cc2)c2nsnc12	8	48*	9	3	-4
Fc1ccc(N2CCN(Cc3cnc(Cl)s3)CC2)cc1	-14	-12	39*	-1	-12
NC(CC(=O)NC(c1ccccc1)(c1ccccc1)c1ccccc1)C(=O)O (stereo not given)	-5	-3	1	-5	37*
COc1cccc(O)c1CN1CCCC(C(=O)c2cccc(C(F)(F)F)c2)C1 (stereo not given)	-14	49*	1	-1	-23
CC(=O)N1CCc2c(sc3c2c(=O)n(CCc2ccccc2)c(=O)n3Cc2ccccc2C)C1	·	·	0	·	10
CCOc1ccccc1CNC(=O)CN1C(=O)c2cccnc2Oc2ccc(C)cc21	·	·	-1	·	7
CC1CCCCN1C(=O)/C=C/c1ccccc1[N+](=O)[O-] (stereo not given)	-3	30*	0	-5	14
C/C(=N\NC(N)=O)c1cc(Cl)cc(Cl)c1O	-7	54*	1	6	-26
Cc1ccc(-n2c(N)cc(=O)nc2SCC(=O)N2CCN(c3ccccc3)CC2)cc1C	-20	-5	4	-2	4
CN(Cc1ccccc1)C(=O)c1ccccc1NC(=O)c1ccco1	8	31*	0	1	-9
NC(=O)c1c(NC(=O)C2COc3ccccc3O2)sc2c1CCN(Cc1ccccc1)C2 (stereo not given)	-23	-2	42*	-15	-3
O=C(COC(=O)c1cccnc1Cl)c1cccc(Cl)c1	-27	69*	0	-4	-1
Cc1ccc(NC(=O)c2sc(-n3nc(C)c(Cc4ccc5c(c4)OCO5)c3C)nc2C)cc1C	·	·	-2	·	13
CCOC(=O)c1scc(-c2ccccc2)c1S(=O)(=O)N1CCN(c2ccc(Cl)cc2)CC1	·	·	0	·	2
CN1CCCN(CC(O)COCc2cccs2)CC1 (stereo not given)	-6	-4	0	0	4
Cc1nn2c(=O)cc(CSc3nc4ccccc4[nH]3)nc2s1	-4	39*	1	-1	15
CCC1CCCN1Cn1cnc2c([nH]c3ccc(OC)cc32)c1=O (stereo not given)	-21	-15	-1	2	35*
Cc1cc(N2CCC(C(=O)Nc3ccc(F)cc3C)CC2)n2nc(C)c(-c3ccc(Cl)cc3)c2n1	·	·	1	·	-4
CCCNC(=O)C(=O)NCC(c1ccc2c(c1)OCO2)N1CCOCC1 (stereo not given)	·	·	1	·	·
O=C(c1cc(-c2ccc(Cl)cc2Cl)on1)N1CCN(C(=O)c2ccco2)CC1	-7	-1	1	-1	49*

Screening data from PubChem BioAssay.
